In all, about 85,000 compounds went through this assay and about 440 (0.52%) showed an effect of 50% or more. Only a selection was taken, and strong results are over-represented in it overall.
Experiment: In vitro enzyme assay to detect hydrolysis of chlorophenol red-beta-D-[…] directly proportional to the number of Toxoplasma stably expressing beta-galactosidase
Assay type: functional, organism-based, Toxoplasma gondii
Parameters: scale not given: in the data most compounds retested in dose-response had high values

SMILES | Percent Effect (50 µM) | Percent Effect (10 µM)
C[C@@H]1CN(C2CCN(c3ccccc3F)CC2)CC[C@]1(C)O | – | 72.85%
O=C(Cn1cc(Br)cn1)Nc1ccc2c(c1)OCCO2 | -0.8097% | –
N#Cc1ccc(N2CCCC2C(=O)NC2CC2)cn1 (stereo not given) | 0.7704% | –
CCC(C)Oc1ccc(CNCCc2c[nH]cn2)cc1Cl (stereo not given) | – | 81.15%
Cc1nc(C2(O)CCCNCC2)sc1CCOc1ccc(F)cc1.Cl (stereo not given) | – | 11.11%
CC(=O)c1cccc(NS(=O)(=O)c2cc(C)c(C(=O)O)s2)c1 | – | -0.4058%
OC[C@H]1CCCN1c1nccc(-c2c[nH]nc2C2CCCCC2)n1 | – | 54.25%
CSc1ccc(CNC(=O)C(C)O)cc1 (stereo not given) | -1.798% | –
NCc1nc(-c2ccccn2)cs1 | -2.115% | –
O=c1cc(Cn2ccnc2)nc2n1CCCN(Cc1ccco1)C2 | – | -0.8368%
O=C(c1ccccc1-n1cccn1)N1CCSCC1 | 5.631% | –
CC(C)c1cc(NC(=O)c2ccc(C(=O)NC(C)(C)C)cc2)[nH]n1 | – | 9.105%
CCN(CC)C(=O)CN(C)C(=O)Cc1cccc(F)c1 | 1.744% | –
Cn1ncnc1CCNc1cc(C2CC(N)C2)ncn1 (stereo not given) | 22.67% | –
Cc1cc(C2CCCN2)no1 (stereo not given) | -6.252% | –
CN(C)C(=O)NCCNc1cccc(Br)c1 | -13.02% | –
CC(C)CCN1CCN(C(=O)c2nccnc2N)CC1 | 0.2706% | –
Cn1nnc2c1C(COCC1CC1)CN(C(=O)Cc1cccs1)C2 (stereo not given) | – | 56.28%
COc1cccc(NC(=O)C(C)Sc2nnnn2C)c1 (stereo not given) | -3.512% | –
Cc1nc(N2CCN(C(=O)c3ccccc3)CC2)c2c(n1)c(C)nn2C | – | -7.412%
Cc1ccc([C@]2(O)CC[C@H]3CN(Cc4ccc(Cl)cc4Cl)C[C@H]32)nc1 | – | 8.934%
CCCn1c(N2CCCC2)nc2c(C)nn(C)c2c1=O | – | 74.14%
O=S1(=O)CCC(NC2CCNCC2)C1 (stereo not given) | 0.6188% | –
Cc1ccc(CNC(=O)c2cc(NC(=O)C3CC3)n(C)n2)o1 | – | 2.088%
NCC(CO)Cc1ccc(F)c(F)c1 (stereo not given) | 20.05% | –

SMILES | Percent Effect (50 µM) | Percent Effect (10 µM)
COCC(=O)N1CCN(CCC(C)C)CC1 | 7.319% | –
COC(=O)c1cccc(NS(=O)(=O)c2cnc(NC(C)=O)s2)c1 | – | -3.347%
CC(C)Nc1cc(-c2c[nH]nc2C2CCN(C(=O)C3CC3)C2)ccn1 (stereo not given) | – | 77.26%
O=C(NCCN1CCOCC1)c1cc(-c2ccc(Cl)s2)[nH]n1 | – | 52.66%
O=C(NCCOCCO)c1cn2ccsc2n1 | 19.68% | –
NCC1Cc2cc(Oc3cc(F)c(CN4CCCC4)c(F)c3)ccc2O1 (stereo not given) | – | 54.73%
COc1ccc2ccccc2c1CNCC1CCS(=O)(=O)C1.Cl (stereo not given) | – | -11.16%
CCn1nc(C)c2nc(C(C)C)nc(NCCc3ccc(O)cc3)c21 | – | 48.01%
Cc1ccc(S(=O)(=O)N2CCNC(=O)C2)cc1C(N)=O | 3.593% | –
Cc1cccc(OCCCN2CCC(N(C)Cc3noc(C)n3)C2)c1 (stereo not given) | – | 19.53%
Cc1ccc(NC(=O)CN(C)C2CC[S+]([O-])CC2)cc1 (stereo not given) | -6.954% | –
COCCC1(CN2CCCC(C(N)=O)C2)CCC1 (stereo not given) | -0.683% | –
CC1Sc2ccc(C(=O)N(C)C)cc2NC1=O (stereo not given) | -6.489% | –
CC(C)n1cc(S(=O)(=O)N2CCSCC2)cn1 | – | 32.53%
C[S+]([O-])c1nncn1Cc1cccc2cccnc12 (stereo not given) | -6.749% | –
O=C(Cn1cc(Cl)cn1)N1CCCC(c2ccn[nH]2)C1 (stereo not given) | – | -16.77%
CC(=O)Nc1nc(-c2ccccc2)c[nH]1 | – | -10.01%
NS(=O)(=O)c1cccnc1NC1CCc2ccccc21 (stereo not given) | 16.24% | –
Nc1nc2c(s1)Cc1ccccc1-2 | -5.547% | –
Cc1nc2ccccc2nc1NCc1cccc(OCC2CCCO2)c1 (stereo not given) | – | 17.15%
Cc1nc(N2C[C@@H](CN3CCCCC3)[C@@H](CO)C2)c2sccc2n1 | – | -8.225%
CN(Cc1cnccn1)C(=O)c1ccc(CSc2nnc[nH]2)o1 | – | -8.183%
CC1(C)CN(c2nccnc2C#N)CCS1(=O)=O | -1.06% | –
CCN(Cc1nonc1C)C(=O)Cn1nc(C(F)(F)F)cc1C | – | 32.79%
Cc1n[nH]cc1CNCCNc1ncc(Cl)cc1Cl | 5.335% | –

SMILES | Percent Effect (50 µM) | Percent Effect (10 µM)
Oc1cc(C2CCCCN2Cc2cccs2)nc(-c2ccncc2)n1 (stereo not given) | – | -14.06%
O=C([C@@H]1CCCN1)N1CCCC1c1cccnc1 (stereo not given in full) | -9.249% | –
CCC(=O)NC1CCN(C(=O)c2ccco2)CC1 | -8.488% | –
CCOc1ccc(CN2C(=O)CC(C)(C)C2=O)nc1 | – | 15.64%
N#Cc1c(Cl)nsc1NCc1cccnc1OCC(F)(F)F | – | 25.91%
Cc1nn(C)c2c(=O)n(C(C)C)c(NCC3CCCO3)nc12 (stereo not given) | – | 6.206%
CCCNc1cc(-c2c[nH]nc2C2CCN(C(=O)C3CCC3)C2)ccn1 (stereo not given) | – | 94.14%
NC1CCN(C(=O)C2(c3cccc(F)c3)CC2)CC1 | 89.65% | –
CCC(C)Oc1ccc(CNCCNS(C)(=O)=O)cc1Cl (stereo not given) | – | 19.69%
CCn1c(NCc2ccccc2)nc2c(C)nn(C)c2c1=O | – | 72.53%
CCOc1ccc(Cl)cc1C(N)=O | -6.805% | –
N#Cc1cccc(CN)c1F | 2.806% | –
O=C(N1CCCC(n2cncn2)C1)C1(c2cccc(F)c2)CC1 (stereo not given) | – | -9.535%
CC(NC(=O)NCCCN1CCCC1=O)c1nncn1C (stereo not given) | – | 85.8%
CCCn1c(N2CCCC(C)C2)nc2c(C)nn(C)c2c1=O (stereo not given) | – | 58.79%
CCN(CCO)Cc1ccc(Br)c2cccnc12 | – | 72.7%
C[C@H](N)c1ccc(Cl)s1 | 6.702% | –
COCC1CN(Cc2ccc(C)s2)Cc2nnn(C)c21.O=C(O)C(F)(F)F (stereo not given) | – | 3.713%
CCN1CCN(Cc2c(-c3ccco3)[nH]c3ncccc23)CC1 | – | -25.08%
COC(=O)c1cnc(O)cn1 | 0.4239% | –
NC1CCN(c2ccc(C(F)(F)F)cn2)CC1 | 7.702% | –
Cc1nn(C)cc1-c1cc(C(F)(F)F)nc(NC2CCCCC2)n1 | – | 1.393%
N[C@@H]1CC[C@@H]1NC(=O)c1scc2c1OCCO2 | -7.783% | –
Cc1nnc2n1CCC(NC(=O)c1cnccn1)CC2 (stereo not given) | 2.489% | –
Cc1cc(C)n(CC2CN(CC3CCCC3)CCO2)n1 (stereo not given) | – | -2.525%

— ChEMBL document CHEMBL3988442, “University of Dundee, Small-Polar-MMV Screening Library” (2021)
